# Measured values reported in PubChem BioAssay (Tox21).
# Results filed as inconclusive are left out. Entries that show only a call come without a potency. Activity calls are given as the source filed them. Unless noted, the call rests on the fitted dose curve; in most records, active means well fitted curve in the direction sought with a large enough effect in the repeat runs; inconclusive means weak or mixed curves; inactive means no such curve, though single readings can be large; an effect the other way counts as inactive or inconclusive.
# Assays:
# [1] = qHTS assay for small molecules that induce genotoxicity in human embryonic kidney cells expressing luciferase-tagged ATAD5 (AID 651632); further: nearly all actives have a fitted effect of over 15% in size
# Method in brief: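 A rise in luciferase signal from ATAD5-tagged HEK293T cells marks genetic stress. Cells were exposed to compounds for 16 hr at 37C, 5% CO2, then luciferase was quantified after a 30 min room-temperature incubation with Amplite.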
# [2] = qHTS assay for small molecule agonists of the p53 signaling pathway - cell viability (AID 651633; calls by dose curve; further: nearly all actives have a fitted effect of over 30% in size; further: potency means the concentration at half of the fitted maximal effect)
# Method in brief: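 p53RE-bla cells, seeded at 4,000 per well and rested 5 h at 37 C/5% CO2, received compounds in DMSO for 16 h at 37 C. CellTiter-Glo was then added, and luminescence was read after 30 min at room temperature to gauge cytotoxicity.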
# [3] = qHTS assay for small molecule disruptors of the mitochondrial membrane potential (AID 720635)
# Method in brief: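 HepG2 cells (2,000/well) attached overnight at 37C, then took compound for 1 hr at 37C, 5% CO2. Mito-MPS dye was added for 30 min; fluorescence was read at 490/535 nm (monomers) and 540/590 nm (aggregates).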
# [4] = qHTS assay to test for compound auto fluorescence at 590 nm (red) in HepG2 cells (AID 720674)
# Method in brief: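 Intrinsic compound fluorescence in the red window (Ex/Em 540/590 nm) is measured in attached HepG2 cells exposed for 1 hr, DMSO vehicle as baseline, benchmarked to Rose Bengal sodium.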
# [5] = qHTS assay to test for compound auto fluorescence at 535 nm (green) in HepG2 cells (AID 720675)
# [6] = qHTS assay to test for compound auto fluorescence at 460 nm (blue) in HEK293 cells (AID 720678)
# Method in brief: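 Blue-channel (Ex/Em 405/460 nm) intensity measured in HEK293 cultures after overnight compound exposure at 37C; signal expressed relative to triamterene. Cells plated 2,000 per well in 10% dialyzed FBS medium and allowed 4-5 hr to attach.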
# [7] = qHTS assay to test for compound auto fluorescence at 590 nm (red) in HEK293 cells (AID 720679)
# Method in brief: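 Red-channel autofluorescence (Ex/Em 540/590 nm; Rose Bengal sodium reference) was measured after overnight 37C, 5% CO2 exposure of attached HEK293 cells, 2,000 per well in medium with 10% dialyzed FBS.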
# [8] = qHTS assay to test for compound auto fluorescence at 535 nm (green) in HEK293 cells (AID 720680)
# [9] = qHTS assay to test for compound auto fluorescence at 535 nm (green) in HEK293 cell free culture (AID 720682)
# Method in brief: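 Each library compound, or DMSO control, is added by pintool to medium alone, comprising DMEM and 10% FBS. Emission at 535 nm following 485 nm excitation is quantified against fluorescein.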
# [10] = qHTS assay to test for compound auto fluorescence at 590 nm (red) in HEK293 cell free culture (AID 720683)
# Method in brief: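 Tox21 10K library compounds were pinned into cell-free DMEM with 10% FBS and fluorescence was read at excitation 540 nm. Activity is expressed as Rose Bengal sodium equivalency.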
# [11] = qHTS assay to test for compound auto fluorescence at 590 nm (red) in HepG2 cell free culture (AID 720684)
# Method in brief: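 Ex 540 / Em 590 nm read of compound in cell-free MEM (10% FBS). Rose Bengal sodium reference.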
# [12] = qHTS assay to test for compound auto fluorescence at 460 nm (blue) in HepG2 cell free culture (AID 720685)
# Method in brief: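 Cell-free plates of MEM plus 10% FBS received 23 nL compound or DMSO vehicle; blue-channel (405/460 nm) intensity scored against triamterene as reference fluorophore.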
# [13] = qHTS assay to test for compound auto fluorescence at 535 nm (green) in HepG2 cell free culture (AID 720686)
# [14] = qHTS assay to test for compound auto fluorescence at 460 nm (blue) in HepG2 cells (AID 720687)
# Method in brief: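 Cells (2,000/well in MEM with 10% FBS) attached overnight at 37 C, then were exposed to compound or DMSO for 1 hr at 37 C, 5% CO2. Fluorescence read at Ex/Em 405/460 nm, expressed as triamterene-equivalent signal.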
# [15] = target: Glucocorticoid receptor (Homo sapiens) (UniProt P04150); test: qHTS assay to identify small molecule agonists of the glucocorticoid receptor (GR) signaling pathway (AID 720691; active means well fitted activation curve with a large enough effect in the signal ratio in the repeat runs, not every such curve was filed as active; the % refers to the signal ratio)
# Method in brief: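 Agonist-mode qHTS in HeLa cells stably expressing a glucocorticoid-response-element beta-lactamase reporter. Fluorescence intensity read with FRET substrate (2 h, room temperature) after 18 h compound treatment at 37 C.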
# [16] = target: Glucocorticoid receptor (Homo sapiens) (UniProt P04150); test: qHTS assay to identify small molecule antagonists of the glucocorticoid receptor (GR) signaling pathway (AID 720692; active means well fitted inhibition curve with a large enough effect in the signal ratio in the repeat runs, not every such curve was filed as active; the % refers to the signal ratio; further: potency means the concentration at half of the fitted maximal effect)
# Method in brief: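 Inhibition of dexamethasone-driven (5 nM final) beta-lactamase expression was measured in GRE-reporter HeLa cells over 18 h at 37C. Fluorescence was read after 2 h with the B/G FRET substrate at room temperature.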
# [17] = qHTS assay for small molecule disruptors of the mitochondrial membrane potential - cell viability (AID 720634; calls by dose curve; further: nearly all actives have a fitted effect of over 20% in size; further: potency means the concentration at half of the fitted maximal effect)
# Method in brief: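 Cytotoxicity was quantified from ATP content by CellTiter-Glo luminescence in the same wells as the MMP dye read-out. HepG2 (2,000 cells/well) were plated overnight and exposed to compounds for 1 hr at 37 C.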
# [18] = qHTS assay to test for compound auto fluorescence at 460 nm (blue) in HEK293 cell free culture (AID 720681)
# Method in brief: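 Test compounds were pinned into cell-free culture medium (DMEM with 10% FBS) and fluorescence was read directly at Ex/Em 405/460 nm. Signals were expressed as fluorescence equivalents of triamterene, with DMSO vehicle as control.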
# [19] = qHTS assay for small molecules that induce genotoxicity in human embryonic kidney cells expressing luciferase-tagged ATAD5 - cell viability (AID 651634; calls by dose curve; further: nearly all actives have a fitted effect of over 25% in size)
# Method in brief: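 Cytotoxicity counter-readout: after 15.5 hr compound treatment at 37C, live-cell protease activity in ATAD5-luciferase HEK293T cells measured by CellTiter-Fluor fluorescence, 30 min development at 37C.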
# Glucocorticoid receptor (Homo sapiens), sequence (P04150 whole entry, looked up): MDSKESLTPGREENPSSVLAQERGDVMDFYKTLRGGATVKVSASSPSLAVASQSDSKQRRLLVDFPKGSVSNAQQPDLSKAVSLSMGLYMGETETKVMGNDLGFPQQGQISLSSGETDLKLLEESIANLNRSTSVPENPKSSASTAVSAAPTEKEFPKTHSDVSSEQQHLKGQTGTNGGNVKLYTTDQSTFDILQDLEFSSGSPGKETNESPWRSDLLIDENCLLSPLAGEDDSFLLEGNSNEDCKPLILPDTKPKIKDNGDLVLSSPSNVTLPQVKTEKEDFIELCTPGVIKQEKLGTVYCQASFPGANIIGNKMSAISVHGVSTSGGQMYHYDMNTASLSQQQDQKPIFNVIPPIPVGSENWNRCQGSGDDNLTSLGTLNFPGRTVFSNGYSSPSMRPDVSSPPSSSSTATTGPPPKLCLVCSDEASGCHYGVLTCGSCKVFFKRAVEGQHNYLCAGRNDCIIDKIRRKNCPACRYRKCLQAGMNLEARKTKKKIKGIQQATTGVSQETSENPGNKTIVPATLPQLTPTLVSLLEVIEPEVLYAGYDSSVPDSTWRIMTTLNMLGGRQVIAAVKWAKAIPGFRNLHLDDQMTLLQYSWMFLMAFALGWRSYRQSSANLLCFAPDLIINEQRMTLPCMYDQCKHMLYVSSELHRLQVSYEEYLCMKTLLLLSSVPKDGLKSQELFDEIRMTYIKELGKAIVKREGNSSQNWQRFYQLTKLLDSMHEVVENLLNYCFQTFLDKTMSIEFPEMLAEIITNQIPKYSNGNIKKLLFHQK
Compound,Potency [1],Potency [2],Potency [3],outcome [4],outcome [5],outcome [6],outcome [7],outcome [8],outcome [9],outcome [10],outcome [11],outcome [12],outcome [13],outcome [14],outcome [15],Potency [16],Potency [17],outcome [18],Potency [19]
N#CC(O)c1ccccc1 (centres undefined),inactive,inactive,inactive,inactive,inactive,inactive,inactive,inactive,inactive,inactive,inactive,inactive,inactive,inactive,inactive,inactive,–,–,–
O=C1CN=C(c2ccccc2)c2cc([N+](=O)[O-])ccc2N1,inactive,inactive,inactive,inactive,inactive,inactive,inactive,inactive,inactive,inactive,inactive,inactive,inactive,inactive,inactive,inactive,inactive,inactive,–
CCOP(=O)(N=C1SCCS1)OCC,inactive,inactive,–,inactive,inactive,inactive,inactive,inactive,inactive,inactive,inactive,inactive,inactive,inactive,inactive,–,–,–,–
CCOc1nc(C(Cl)(Cl)Cl)ns1,inactive,inactive,–,inactive,inactive,inactive,inactive,inactive,inactive,inactive,inactive,inactive,inactive,inactive,–,–,inactive,–,–
CCC(C)(C)c1cc(-n2nc3ccccc3n2)c(O)c(C(C)(C)CC)c1,–,inactive,–,–,inactive,inactive,inactive,inactive,inactive,inactive,–,inactive,inactive,inactive,inactive,–,inactive,inactive,inactive
C#CCN1C(=O)COc2cc(F)c(N3C(=O)C4=C(CCCC4)C3=O)cc21,inactive,–,–,inactive,inactive,inactive,inactive,inactive,inactive,inactive,inactive,inactive,inactive,inactive,inactive,inactive,–,inactive,inactive
CCCCc1ccc(O)cc1,inactive,inactive,–,–,inactive,inactive,inactive,inactive,inactive,inactive,inactive,inactive,inactive,inactive,inactive,inactive,–,inactive,inactive
N#CC(CCc1ccc(Cl)cc1)(Cn1cncn1)c1ccccc1 (centres undefined),inactive,6.86 µM (active),–,–,inactive,inactive,inactive,inactive,inactive,inactive,inactive,inactive,inactive,inactive,–,–,inactive,inactive,–
CCCSP(=O)(OCC)Oc1ccc(Br)cc1Cl (centres undefined),inactive,–,–,inactive,inactive,inactive,inactive,inactive,inactive,–,inactive,inactive,inactive,inactive,–,–,16.7 µM (active),–,–
Nc1c(Br)cc([N+](=O)[O-])cc1[N+](=O)[O-],inactive,–,–,inactive,inactive,inactive,inactive,inactive,inactive,inactive,inactive,inactive,inactive,inactive,–,–,61.8 µM (active),inactive,–
COC(=O)c1ccccc1S(=O)(=O)NC(=O)Nc1nc(C)cc(C)n1,inactive,inactive,–,inactive,inactive,inactive,inactive,inactive,inactive,inactive,–,inactive,inactive,inactive,–,inactive,inactive,inactive,–
C1CCC(C2CCCCC2)CC1,inactive,–,–,inactive,inactive,inactive,inactive,inactive,–,inactive,inactive,inactive,inactive,inactive,–,–,inactive,inactive,inactive
CN1C(=S)CN=C(c2ccccc2)c2cc(Cl)ccc21,–,inactive,–,inactive,inactive,inactive,inactive,inactive,inactive,–,inactive,inactive,inactive,–,inactive,12 µM (active),inactive,inactive,inactive
CC(C)(C)OC(=O)c1ncn2c1[C@@H]1CCCN1C(=O)c1c(Br)cccc1-2,inactive,–,–,inactive,inactive,inactive,inactive,inactive,inactive,–,inactive,inactive,inactive,inactive,–,–,–,–,inactive
